Measurements taken from the supplement of paper PMC12282887.
± gives the standard deviation of the averaged measurements.

Experiments:
Assay in all cases: promoter activity interaction Z-score (Lux/OD deviation from empty-vector control); higher = stronger promoter induction by the compound
[1] = test system: E. coli BW25113 acrABp lux reporter
Summary of the method: (§1)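 E. coli BW25113 luxCDABE reporter strains grew at 37°C in 40 µl LB Lennox in 384-well plates, with OD600 and luminescence read every 30 min for 12 h. After integration over 0–8 h for wild type or 1–9 h for deletion strains, wells under 10% of the median growth value were removed. Each score is the Z-transformed residual of growth-normalised luminescence fitted against a control.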

[2] = test system: E. coli BW25113 micFp lux reporter
Summary of the method: as §1

[3] = test system: E. coli BW25113 ompFp lux reporter
Summary of the method: as §1

[4] = test system: E. coli BW25113 robp lux reporter
Summary of the method: as §1

[5] = test system: E. coli BW25113 soxSp lux reporter
Summary of the method: as §1

[6] = test system: E. coli BW25113 tolCp lux reporter
Summary of the method: as §1

[7] = 22.7 µg/ml, genetic background: wild type
[8] = 22.7 µg/ml, genetic background: ΔmarA
[9] = 22.7 µg/ml, genetic background: Δrob
[10] = 22.7 µg/ml, genetic background: ΔsoxS
[11] = 45.3 µg/ml, genetic background: wild type
[12] = 45.3 µg/ml, genetic background: ΔmarA
[13] = 45.3 µg/ml, genetic background: Δrob
[14] = 45.3 µg/ml, genetic background: ΔsoxS
[15] = 90.6 µg/ml, genetic background: wild type
[16] = 90.6 µg/ml, genetic background: ΔmarA
[17] = 90.6 µg/ml, genetic background: Δrob
[18] = 90.6 µg/ml, genetic background: ΔsoxS
[19] = 181.2 µg/ml, genetic background: wild type
[20] = 181.2 µg/ml, genetic background: ΔmarA
[21] = 181.2 µg/ml, genetic background: Δrob
[22] = 181.2 µg/ml, genetic background: ΔsoxS

## C[C@]12CCC(=O)C=C1CC[C@@H]1[C@@H]2[C@@H](O)C[C@@]2(C)[C@H]1CC[C@]2(O)C(=O)CO [Hydrocortisone]
[1]; [7]
  promoter activity interaction Z-score: 0.0762 ± 0.23
[1]; [8]
  promoter activity interaction Z-score: 1.29 ± 0.12
[1]; [9]
  promoter activity interaction Z-score: 0.155 ± 0.043
[1]; [10]
  promoter activity interaction Z-score: -0.247 ± 0.36
[1]; [11]
  promoter activity interaction Z-score: -0.118 ± 0.13
[1]; [12]
  promoter activity interaction Z-score: -0.299 ± 0.39
[1]; [13]
  promoter activity interaction Z-score: -0.0995 ± 0.075
[1]; [14]
  promoter activity interaction Z-score: -0.18 ± 0.021
[1]; [15]
  promoter activity interaction Z-score: -0.0327 ± 0.25
[1]; [16]
  promoter activity interaction Z-score: 0.944 ± 0.81
[1]; [17]
  promoter activity interaction Z-score: -0.203 ± 0.1
[1]; [18]
  promoter activity interaction Z-score: -0.563 ± 0.76
[1]; [19]
  promoter activity interaction Z-score: -0.103 ± 0.25
[1]; [20]
  promoter activity interaction Z-score: 0.322 ± 0.17
[1]; [21]
  promoter activity interaction Z-score: -0.0446 ± 0.063
[1]; [22]
  promoter activity interaction Z-score: -0.63 ± 0.4
[2]; [7]
  promoter activity interaction Z-score: -0.121 ± 0.17
[2]; [8]
  promoter activity interaction Z-score: -0.0598 ± 0.096
[2]; [9]
  promoter activity interaction Z-score: 0.0274 ± 0.19
[2]; [10]
  promoter activity interaction Z-score: -0.338 ± 0.18
[2]; [11]
  promoter activity interaction Z-score: -0.199 ± 0.022
[2]; [12]
  promoter activity interaction Z-score: -0.00993 ± 0.17
[2]; [13]
  promoter activity interaction Z-score: -0.112 ± 0.071
[2]; [14]
  promoter activity interaction Z-score: -0.292 ± 0.17
[2]; [15]
  promoter activity interaction Z-score: -0.0486 ± 0.33
[2]; [16]
  promoter activity interaction Z-score: 0.0152 ± 0.072
[2]; [17]
  promoter activity interaction Z-score: -0.0859 ± 0.072
[2]; [18]
  promoter activity interaction Z-score: -0.443 ± 0.012
[2]; [19]
  promoter activity interaction Z-score: -0.162 ± 0.41
[2]; [20]
  promoter activity interaction Z-score: 0.0829 ± 0.11
[2]; [21]
  promoter activity interaction Z-score: 0.0154 ± 0.043
[2]; [22]
  promoter activity interaction Z-score: -0.487 ± 0.11
[3]; [7]
  promoter activity interaction Z-score: -0.318 ± 0.33
[3]; [8]
  promoter activity interaction Z-score: -1.05 ± 0.19
[3]; [9]
  promoter activity interaction Z-score: -0.188 ± 0.34
[3]; [10]
  promoter activity interaction Z-score: -0.146 ± 0.36
[3]; [11]
  promoter activity interaction Z-score: -0.51 ± 0.41
[3]; [12]
  promoter activity interaction Z-score: -0.8954 ± 0.0059
[3]; [13]
  promoter activity interaction Z-score: -0.15 ± 0.053
[3]; [14]
  promoter activity interaction Z-score: -0.152 ± 0.059
[3]; [15]
  promoter activity interaction Z-score: -0.587 ± 0.064
[3]; [16]
  promoter activity interaction Z-score: -0.994 ± 0.16
[3]; [17]
  promoter activity interaction Z-score: -0.657 ± 0.24
[3]; [18]
  promoter activity interaction Z-score: -1.03 ± 0.14
[3]; [19]
  promoter activity interaction Z-score: -0.507 ± 0.061
[3]; [20]
  promoter activity interaction Z-score: -0.698 ± 0.09
[3]; [21]
  promoter activity interaction Z-score: -0.507 ± 0.34
[3]; [22]
  promoter activity interaction Z-score: -0.928 ± 0.4
[4]; [7]
  promoter activity interaction Z-score: 0.0773 ± 1.2
[4]; [8]
  promoter activity interaction Z-score: 0.0463 ± 0.066
[4]; [9]
  promoter activity interaction Z-score: 0.694 ± 1.1
[4]; [10]
  promoter activity interaction Z-score: -0.236 ± 0.064
[4]; [11]
  promoter activity interaction Z-score: -0.333 ± 0.93
[4]; [12]
  promoter activity interaction Z-score: 0.247 ± 0.23
[4]; [13]
  promoter activity interaction Z-score: 0.312 ± 0.14
[4]; [14]
  promoter activity interaction Z-score: 0.174 ± 0.55
[4]; [15]
  promoter activity interaction Z-score: -0.0645 ± 0.73
[4]; [16]
  promoter activity interaction Z-score: -0.315 ± 0.028
[4]; [17]
  promoter activity interaction Z-score: 0.1 ± 1.2
[4]; [18]
  promoter activity interaction Z-score: -0.777 ± 0.35
[4]; [19]
  promoter activity interaction Z-score: -0.438 ± 0.64
[4]; [20]
  promoter activity interaction Z-score: -0.167 ± 0.27
[4]; [21]
  promoter activity interaction Z-score: 0.558 ± 0.36
[4]; [22]
  promoter activity interaction Z-score: 0.106 ± 1
[5]; [7]
  promoter activity interaction Z-score: 0.274 ± 0.098
[5]; [8]
  promoter activity interaction Z-score: -0.206 ± 0.075
[5]; [9]
  promoter activity interaction Z-score: 0.0559 ± 0.11
[5]; [10]
  promoter activity interaction Z-score: -0.266 ± 0.045
[5]; [11]
  promoter activity interaction Z-score: 0.0799 ± 0.065
[5]; [12]
  promoter activity interaction Z-score: -0.198 ± 0.084
[5]; [13]
  promoter activity interaction Z-score: 0.0141 ± 0.1
[5]; [14]
  promoter activity interaction Z-score: -0.247 ± 0.054
[5]; [15]
  promoter activity interaction Z-score: -0.0463 ± 0.13
[5]; [16]
  promoter activity interaction Z-score: -0.321 ± 0.095
[5]; [17]
  promoter activity interaction Z-score: -0.185 ± 0.0079
[5]; [18]
  promoter activity interaction Z-score: -0.58 ± 0.1
[5]; [19]
  promoter activity interaction Z-score: -0.0782 ± 0.16
[5]; [20]
  promoter activity interaction Z-score: -0.3408 ± 0.003
[5]; [21]
  promoter activity interaction Z-score: -0.284 ± 0.044
[5]; [22]
  promoter activity interaction Z-score: -0.743 ± 0.29
[6]; [7]
  promoter activity interaction Z-score: 0.184 ± 0.076
[6]; [8]
  promoter activity interaction Z-score: 0.724 ± 1.1
[6]; [9]
  promoter activity interaction Z-score: 0.231 ± 1.1
[6]; [10]
  promoter activity interaction Z-score: -0.0445 ± 0.42
[6]; [11]
  promoter activity interaction Z-score: -0.258 ± 0.085
[6]; [12]
  promoter activity interaction Z-score: 0.509 ± 1.2
[6]; [13]
  promoter activity interaction Z-score: 0.65 ± 0.86
[6]; [14]
  promoter activity interaction Z-score: -1.3 ± 0.73
[6]; [15]
  promoter activity interaction Z-score: 0.153 ± 0.86
[6]; [16]
  promoter activity interaction Z-score: 0.621 ± 0.97
[6]; [17]
  promoter activity interaction Z-score: 0.0433 ± 0.14
[6]; [18]
  promoter activity interaction Z-score: -0.413 ± 0.29
[6]; [19]
  promoter activity interaction Z-score: -0.363 ± 0.23
[6]; [20]
  promoter activity interaction Z-score: 0.0951 ± 0.92
[6]; [21]
  promoter activity interaction Z-score: 0.261 ± 1.6
[6]; [22]
  promoter activity interaction Z-score: 0.18 ± 0.34
